Data: PubChem BioAssay AID1209 (Sanford-Burnham Center for Chemical Genomics, 2008)
The campaign covered roughly 190,000 compounds. About 810 (0.43%) were called active. Only a selection was taken, and actives are over-represented in it overall. A number with no mark means an inactive call. Cut-off read from the data, not from the text of the source: active = inhibition above about 50%; inactive = the rest.

Target: Mannose-6-phosphate isomerase (Homo sapiens) (UniProt P34949)
Test: MPI enzyme activity inhibition – biochemical, fluorescence intensity, coupled assay, primary screen (AID 1209);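 note: plate controls were DMSO vehicle for no effect and wells lacking substrate for full effect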
Conditions: purified PMI enzyme, at 20 µM, active compounds read high

Mannose-6-phosphate isomerase (Homo sapiens), sequence (P34949 whole entry, looked up): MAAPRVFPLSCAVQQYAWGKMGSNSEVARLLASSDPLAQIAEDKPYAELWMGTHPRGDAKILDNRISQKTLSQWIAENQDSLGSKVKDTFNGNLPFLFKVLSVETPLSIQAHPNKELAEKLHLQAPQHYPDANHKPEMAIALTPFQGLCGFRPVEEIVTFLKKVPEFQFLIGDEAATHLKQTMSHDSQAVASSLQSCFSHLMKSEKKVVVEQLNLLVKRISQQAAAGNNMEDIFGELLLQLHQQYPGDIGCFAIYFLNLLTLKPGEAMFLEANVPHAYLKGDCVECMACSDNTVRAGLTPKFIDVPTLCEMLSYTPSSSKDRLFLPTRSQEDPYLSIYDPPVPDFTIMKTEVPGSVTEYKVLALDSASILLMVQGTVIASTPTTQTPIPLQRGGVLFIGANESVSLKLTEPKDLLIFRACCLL

SMILES	inhibition
Clc1ccc(CSc2ncn[nH]2)cc1	7.1%
CCN(CC)S(=O)(=O)c1ccc(N2CCOCC2)c(NC(=O)c2cc(-c3ccccn3)nc3ccccc23)c1	15.6%
CCC(=O)OCCNc1cc(Sc2nccn2C)c2nonc2c1[N+](=O)[O-]	20.4%
O=C1Nc2ccccc2C(O)(C(=O)NCc2ccco2)N1c1ccccc1 (centres undefined)	1.5%
O=C(Oc1ccc(C(=S)N2CCOCC2)cc1)c1ccc(Br)cc1	5.3%
O=c1[nH]c(-c2ccc(F)cc2)nc2c1sc(=S)n2-c1ccccc1	-0.9%
COc1cc(C(=O)NNC(=O)c2ccc(NC(C)=O)cc2)cc(OC)c1OC	-4.2%
CC(C)Sc1nc2ncnc(N)c2[nH]1	-8.9%
Oc1ccc(CN2CCCCC2)c2cccnc12	43.3%
Cc1ncc2c(c1OC(=O)c1ccc([N+](=O)[O-])cc1)COC(C)(C)OC2	-1.9%
C/C(=N\NC(=O)c1nn(C)c(C)c1Br)c1cccc(NC(=O)c2ccoc2C)c1	-8.4%
COc1ccc(C(=O)Oc2ccc(C(=S)N3CCOCC3)cc2)cc1	51% (active)
O=[N+]([O-])c1ccc(N/N=C/c2cccc(O)c2O)c(S(=O)(=O)N2CCOCC2)c1	16.7%
CCN(CC)c1ccc(NC(=O)COc2ccccc2C#N)cc1S(=O)(=O)Nc1ccccc1OC	-5.1%
S=c1[nH]nc(C2CCCCC2)n1/N=C/c1ccco1	-1.6%
CC1(C#CC[N+]2(C)CCCCC2)CCC2C(O1)c1ccccc1OC2(C)C (centres undefined)	105% (active)
N#Cc1c(N2CCN(c3ccc(F)cc3)CC2)nc(N)c2c(N)nc3c(c12)CC(=O)N3C1CC1	56.9% (active)
Cc1c(C(=O)O)c(C(=O)O)nc2ccc(N3CCOCC3)cc12	56.4% (active)
CCOc1ccc(C(=S)N2CCOCC2)cc1OCC	-6.6%
CCN(CC)c1ccc(NC(=O)COc2ccccc2C)cc1S(=O)(=O)Nc1ccccc1OC	38.9%
O=C1NC(=S)S/C1=C\c1ccc(SCc2ccco2)o1	10.3%
Nn1c(SCC(=O)Nc2ccc3c(c2)OCO3)nnc1C1CC1	5.7%
Oc1ccccc1/C=N/N1CCCCC1	10.8%
COc1ccc(OCc2nnc(SCC(=O)N(C)Cc3ccccc3)n2N)cc1	50.1% (active)
Cc1ccc(OCC(=O)NCc2ccccc2)c([N+](=O)[O-])n1	20.4%

SMILES	inhibition
CC1CCN(C(=O)c2ccc(SCc3ccccc3F)c([N+](=O)[O-])c2)CC1	20%
CC(C)CC(c1nnnn1CCc1ccccc1)N1CCN(C(=O)c2ccco2)CC1 (centres undefined)	7.4%
COc1cc(/C=C/C(=O)CC(=O)/C=C/c2ccc(O)c(OC)c2)ccc1O	5.3%
Cc1cc(N/N=C/c2ccc(Cl)cc2)nc(NCc2ccccc2)n1	21.7%
CC(=O)Nc1ccc(S(=O)(=O)N2CC3(C)CC2CC(C)(C)C3)cc1 (centres undefined)	12.4%
CC(=O)Nc1ccc(S(=O)(=O)N2CCN(C(=O)c3cccnc3)CC2)cc1	17.8%
C=CCn1c(SC/C=C/c2ccccc2)nnc1-c1sc(N)nc1C	13.7%
COc1cccc(C(=O)COc2ccc3ccc(=O)oc3c2)c1	-1.6%
CCC(=O)Nc1ccc2ccccc2c1	12%
CC1CCN(CC(=O)N2c3ccccc3CC2C)CC1 (centres undefined)	-23.2%
CCOCC(=O)Nc1nc2ccc(C)cc2s1	110% (active)
CCN1CCN(c2nc3ccccc3nc2C(C#N)C(=O)OCc2ccccc2)CC1 (centres undefined)	8.9%
FC(F)Oc1ccc(NC(=S)Nn2cnnc2)cc1	55.2% (active)
COc1ccc2c(c1)CC/C(=C\Nc1ccc3c(c1)OCO3)C2=O	89.9% (active)
O=C(CCN1CCOCC1)c1ccc(Cl)cc1	25.9%
CN(C)CCCNS(=O)(=O)c1ccc(Cl)s1	0%
CCN(CC)C(=S)SC1=CCS(=O)(=O)C1	102% (active)
Cn1c(=O)n(Cc2ccc(F)cc2)c(=O)c2c1nc1n2CCCN1C1CCCCC1	6%
Cc1ccc(C2CC(=O)N3CN(Cc4ccco4)CSC3=C2C#N)cc1 (centres undefined)	29.7%
COc1ccc(Br)cc1-c1noc(-c2ccccc2)n1	11.5%
COc1ccc(NC(=O)CCCn2c(=O)c3sccc3n(Cc3ccccc3C)c2=O)cc1	6.6%
CCSc1nnc2nc(C)cc(C)n12	7.6%
O=C(NCC(O)c1ccc([N+](=O)[O-])cc1)c1cccc(S(=O)(=O)N2CCCC2)c1 (centres undefined)	7.8%
CCOC(=O)N1CCN(Cc2cc(Cl)c3cccnc3c2O)CC1	54.9% (active)
